# Assay results as given in PubChem BioAssay AID2165 (The Scripps Research Institute Molecular Screening Center, 2009).
# A number with no mark means an inactive call. The source made the active and inactive calls. Rule as the data show it: active = IC50 below about 9 µM; inactive = the rest.
# Tested on: Ba/F3 Cytotoxicity
# Assay: JAK2V617F kinase, IRF1 reporter and Ba/F3 cytotoxicity panel, late-stage follow-up, HEL and Ba/F3 cells (AID 2165)
row,SMILES,IC50
1,CCc1cccc(Nc2ncnc3cc(OCCOC)c(OCCOC)cc23)c1,> 40 µM
2,CCC(C)c1ccc(OCC(=O)Nc2cc(C)ccc2O)cc1 (stereo not drawn),6.47 µM (active)
3,Cc1[nH]c(=O)c(C(=O)C=Cc2ccc(C(C)C)cc2)c2c1CCCC2,2.74 µM (active)
4,N#CC(=Cc1ccc(O)c(O)c1)C(=S)NCc1ccccc1,1.09 µM (active)
5,COc1ccccc1/C=C/C(=O)c1c2c(c(C)[nH]c1=O)CCCC2,1.06 µM (active)
6,COc1cc2ncnc(Sc3ccc(Cl)cc3)c2cc1OC,> 40 µM
7,COc1ccccc1OCC(=O)Nc1cc(C)ccc1O,0.018 µM (active)
8,COc1cccc(Nc2ncnc3cc(OC)c(OC)cc23)c1,> 40 µM
9,Cc1ccc(O)c(NC(=O)COc2ccc(I)cc2)c1,0.0269 µM (active)
10,COc1cc2ncnc(Nc3cccc(C)c3)c2cc1OC,> 40 µM
11,COCCOc1cc2nc[nH]c(=O)c2cc1OCCOC,> 40 µM
12,C=CCNc1ncnc2cc(OC)c(OC)cc12,> 40 µM
13,COc1cc(C=C(C#N)C(N)=O)cc(CSc2ccccc2)c1O,> 40 µM
14,Cc1cccc(OCC(=O)Nc2cc(C)c(C)cc2O)c1,> 40 µM
15,CCC(C)Nc1ncnc2cc(OC)c(OC)cc12 (stereo not drawn),> 40 µM
16,Cc1cccc(OCC(=O)Nc2ccccc2F)c1,> 40 µM
17,Cc1cc(C)cc(NC(=O)COc2cccc(C)c2)c1,> 40 µM
18,COc1cc2ncnc(NC(C)C)c2cc1OC,> 40 µM
